The panel holds about 79,000 compounds, 15% with a hit somewhere; the sample as a whole holds those more often. A number with no mark means an inactive call. Calls of active or inactive are those of the source. No stated cut-off is given here; in the data, active means growth inhibition above about 70%; inactive means the rest.

This experiment in a line: NCI Yeast Anticancer Drug Screen. Data for the bub3 strain (AID 167). To be noted: S. cerevisiae bub3 mutant strain, at 11.0 µM, stronger effect = higher value. The method, boiled down: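 Growth of a checkpoint-deficient yeast mutant is measured after compound exposure. Values represent inhibition relative to vehicle.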
Regarding `CCCc1cc(C(=O)OCC)cc(CCC)c1O`, the growth inhibition is 39%.

In the case of `CC(C)[N+]([O-])(CCCNc1c2ccccc2nc2cccc([N+](=O)[O-])c12)C(C)C`, the growth inhibition was 33%.

Turning to `COc1cc2c3c(cccc3c1)C(=O)N(CCN(C)C)C2=O`, the growth inhibition was -9%.

Regarding `NC(=O)NN=C(CS)CS`, the growth inhibition was 3%.

In the case of `Cc1ccc(NC(=O)/C(Cl)=C(\Cl)C(=O)O)cc1C`, the growth inhibition was 20%.

For the compound `CCN(CC)CC[n+]1ccc2c(C)c3[nH]c4ccc(O)cc4c3c(C)c2c1`, the growth inhibition is -5%.

In the case of `CC(CC(C)(C)[N+](C)(C)C)[N+](C)(C)C` (centres undefined), the growth inhibition is 0%.

`COc1ccc(OC)c2cc3ccccc3cc12`: the growth inhibition was 22%.

`Nc1ncncc1C(C1=C(O)COC1=O)C1=C(O)COC1=O`: the growth inhibition is -1%.

Take `CSC1=NNC(SC)=NN1`: the growth inhibition is 54%.

Turning to `Cc1c(Cl)ccc2c1S(=O)(=O)c1cccc(Cl)c1-2`, the growth inhibition is 1%.

On to `[O-][n+]1c2ccc(O)cc2nc2ccc(Cl)cc21`, for which the growth inhibition is 23%.

Turning to `COc1ccc2ccc3ccccc3c2c1C=O`, the growth inhibition was -5%.

For `Nc1ccc2c(c1)C(=O)c1cccc(N)c1C2=O`, the growth inhibition was 25%.

As to `O=C(c1ccc(Cl)cc1Cl)C(Cl)Cl`, the growth inhibition is 3%.

As for `COc1cc(C(=O)/C=C/c2ccccc2O)ccc1O`, the growth inhibition was 99% (active).

For `O=Cc1cccc2ccc3ccccc3c12`, the growth inhibition is -3%.

Regarding `O=C(Nc1ccc(Cl)cc1)OCC#CCCl`, the growth inhibition is 4%.

Turning to `Cn1ccnc1Oc1ccc(Cl)cc1`, the growth inhibition was 0%.

Turning to `c1ccc2c(c1)C(=NCCCN1CCCCCC1)c1cccn1-2`, the growth inhibition was 0%.

In the case of `C/C(=N\O)C1CC2C=C(C#N)C1N(Cc1ccccc1)C2` (centres undefined), the growth inhibition is -3%.

`O=[N+]([O-])C(=C(Sc1ccccc1)Sc1ccccc1)C(Cl)=C(Cl)Cl`: the growth inhibition was 33%.

`CCCCCCCCCC/C=C\C(=O)O`: the growth inhibition is -29%.

`COc1ccc(N=C2C(=O)Nc3ccc(Br)cc32)cc1`: the growth inhibition is -2%.

Regarding `COc1ccccc1C(=O)OCC1CCCN2CCCCC12` (centres undefined), the growth inhibition was 31%.

With `CC(C)(Br)C(=O)/C=C/c1ccc(Cl)c(Cl)c1`, the growth inhibition is -2%.

On to `Nc1ccccc1CC(O)C(=O)O` (centres undefined), for which the growth inhibition is 9%.

As to `CC(=O)N/N=C/C(C)(C)C(C)(C)/C=N/NC(C)=O`, the growth inhibition was -4%.

Turning to `CN(C)c1nc2sc3c(c2c(=O)o1)CCCC3`, the growth inhibition is 44%.

Turning to `CC(C)OC(=O)Oc1ccccc1OC(=O)OC(C)C`, the growth inhibition was 4%.

`Cc1ccc(N)c(S)c1`: the growth inhibition was 48%.

As to `O=C(O)c1ccccc1NC(=S)c1ccccc1`, the growth inhibition was 0%.

With `COC(=O)c1ccc(NCC2=CC(=O)C=CC2=O)cc1O`, the growth inhibition is 20%.

In the case of `NC(N)=N/N=C\c1c2ccccc2cc2ccccc12`, the growth inhibition was -59%.

Consider `COC(=O)CSSCc1ccc([N+](=O)[O-])cc1`, for which the growth inhibition is 24%.

For `CCS(=O)(=O)c1ccc(/C=C/C=N/NC(=S)NCC(C)C)cc1`, the growth inhibition was 0%.

Turning to `N#CC(C(=O)Nc1ccccc1)C1=C(Cl)C(=O)c2ccccc2C1=O` (centres undefined), the growth inhibition was 97% (active).

`C[C@H](CCC(=O)NN)[C@H]1CC[C@H]2[C@@H]3CC[C@@H]4C[C@H](O)CC[C@]4(C)[C@H]3CC[C@]12C`: the growth inhibition was 8%.

Regarding `CC[n+]1ccc2c(C)c3[nH]c4ccc(O)cc4c3c(C)c2c1`, the growth inhibition was -16%.

For the origin of these results see PubChem BioAssay (NCI).
